Screen size: about 5,500 compounds; about 2,000 (36%) were called active. Another 18% or so got no clear call; they are omitted. Cut-off read from the data, not from the text of the source: active = normalized growth mostly below about 0.91 (no sharp cut-off); inconclusive = no clear call, values can overlap the other calls; inactive = mostly above about 0.92. This is one part of the list.
Assay: chemical genetic growth profiling, strain panel (AID 1159580);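 note: tested at 20 µM; growth read once vehicle control cultures reached saturation at 30 °C; 1 = growth at the plate median or of vehicle wells; lower values mean less growth of the strain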
Details: growth OD

Measured: normalized growth

CC(=O)[C@H]1CCC2C3CCC4=CC(=O)CC[C@]4(C)C3CC[C@@]21C (some centres not stated)
active: S. cerevisiae deletion strains, locus YKL085W, strain MDH1 (second series), hits give low values 0.929 | S. cerevisiae deletion strains, locus YKL085W, strain MDH1, hits give low values 0.929 | S. cerevisiae deletion strains, locus YKR001C, strain vps1, hits give low values 0.704 | S. cerevisiae deletion strains, locus YLR039C, strain RIC1, hits give low values 0.447 | S. cerevisiae deletion strains, locus YLR262C, strain YPT6 (second series), hits give low values 0.475 | S. cerevisiae deletion strains, locus YLR262C, strain YPT6, hits give low values 0.494 | S. cerevisiae deletion strains, locus YLR268W, strain sec22, hits give low values 0.718 | S. cerevisiae deletion strains, locus YLR320W, strain mms22, hits give low values 0.615 | S. cerevisiae deletion strains, locus YLR371W, strain rom2, hits give low values 0.904 | S. cerevisiae deletion strains, locus YLR418C, strain cdc73, hits give low values 0.441 | S. cerevisiae deletion strains, locus YML032C, strain rad52, hits give low values 0.76 | S. cerevisiae deletion strains, locus YMR078C, strain ctf18, hits give low values 0.724 | S. cerevisiae deletion strains, locus YMR205C, strain PFK2, hits give low values 0.813 | S. cerevisiae deletion strains, locus YMR223W, strain ubp8, hits give low values 0.782 | S. cerevisiae deletion strains, locus YNL071W, strain lat1, hits give low values 0.632 | S. cerevisiae deletion strains, locus YNL271C, strain bni1, hits give low values 0.889 | S. cerevisiae deletion strains, locus YNL298W, strain CLA4, hits give low values 0.865 | S. cerevisiae deletion strains, locus YNL307C, strain MCK1, hits give low values 0.185 | S. cerevisiae deletion strains, locus YNR052C, strain pop2, hits give low values 0.733 | S. cerevisiae deletion strains, locus YOL147C, strain pex11, hits give low values 0.527 | S. cerevisiae deletion strains, locus YOR144C, strain elg1, hits give low values 0.852 | S. cerevisiae deletion strains, locus YOR184W, strain ser1, hits give low values 0.284 | S. cerevisiae deletion strains, locus YOR270C, strain vph1, hits give low values 0.704 | S. cerevisiae deletion strains, locus YOR316C, strain cot1, hits give low values 0.884 | S. cerevisiae deletion strains, locus YPL051W, strain arl3, hits give low values 0.903 | S. cerevisiae deletion strains, locus YPL078C, strain atp4, hits give low values 0.874 | S. cerevisiae deletion strains, locus YPR119W, strain clb2, hits give low values 0.919 | S. cerevisiae deletion strains, locus YPR163C, strain tif3, hits give low values 0.527 | S. cerevisiae deletion strains, strain wtn01, hits give low values 0.789
inactive: S. cerevisiae deletion strains, locus YJR075W, strain HOC1, hits give low values 0.949 | S. cerevisiae deletion strains, locus YKL009W, strain mrt4, hits give low values 0.914 | S. cerevisiae deletion strains, locus YKL068W, hits give low values 0.947 | S. cerevisiae deletion strains, locus YKL160W, strain elf1, hits give low values 0.913 | S. cerevisiae deletion strains, locus YKL190W, strain CNB1, hits give low values 0.978 | S. cerevisiae deletion strains, locus YKR026C, strain gcn3, hits give low values 0.981 | S. cerevisiae deletion strains, locus YKR091W, strain srl3, hits give low values 0.977 | S. cerevisiae deletion strains, locus YLL001W, strain dnm1, hits give low values 0.989 | S. cerevisiae deletion strains, locus YLL026W, hits give low values 0.978 | S. cerevisiae deletion strains, locus YLL041C, strain sdh2, hits give low values 0.977 | S. cerevisiae deletion strains, locus YLR027C, strain aat2, hits give low values 0.95 | S. cerevisiae deletion strains, locus YLR058C, strain SHM2, hits give low values 0.974 | S. cerevisiae deletion strains, locus YLR102C, strain apc9, hits give low values 0.942 | S. cerevisiae deletion strains, locus YLR113W, strain HOG1, hits give low values 0.958 | S. cerevisiae deletion strains, locus YLR221C, strain rsa3, hits give low values 0.955 | S. cerevisiae deletion strains, locus YLR258W, strain gsy2, hits give low values 0.962 | S. cerevisiae deletion strains, locus YLR330W, strain CHS5, hits give low values 0.978 | S. cerevisiae deletion strains, locus YLR342W, strain FKS1 (second series), hits give low values 0.814 | S. cerevisiae deletion strains, locus YLR342W, strain FKS1, hits give low values 0.94 | S. cerevisiae deletion strains, locus YLR357W, strain rsc2, hits give low values 1.05 | S. cerevisiae deletion strains, locus YLR370C, strain arc18, hits give low values 0.957 | S. cerevisiae deletion strains, locus YLR384C, strain iki3, hits give low values 0.968 | S. cerevisiae deletion strains, locus YML016C, strain PPZ1, hits give low values 0.963 | S. cerevisiae deletion strains, locus YML120C, strain ndi1, hits give low values 0.966 | S. cerevisiae deletion strains, locus YML124C, strain tub3, hits give low values 0.942 | S. cerevisiae deletion strains, locus YMR058W, strain fet3, hits give low values 0.923 | S. cerevisiae deletion strains, locus YMR125W, strain sto1, hits give low values 0.942 | S. cerevisiae deletion strains, locus YMR129W, hits give low values 0.976 | S. cerevisiae deletion strains, locus YMR231W, strain pep5, hits give low values 0.96 | S. cerevisiae deletion strains, locus YMR263W, strain SAP30, hits give low values 0.973 | S. cerevisiae deletion strains, locus YMR307W, strain GAS1, hits give low values 0.78 | S. cerevisiae deletion strains, locus YNL067W, strain RPL9B, hits give low values 0.952 | S. cerevisiae deletion strains, locus YNL128W, strain TEP1, hits give low values 0.99 | S. cerevisiae deletion strains, locus YNL153C, strain GIM3, hits give low values 0.967 | S. cerevisiae deletion strains, locus YNL183C, strain NPR1, hits give low values 0.933 | S. cerevisiae deletion strains, locus YNL209W, strain ssb2, hits give low values 0.991 | S. cerevisiae deletion strains, locus YNL233W, strain BNI4, hits give low values 0.947 | S. cerevisiae deletion strains, locus YNL248C, strain rpa49, hits give low values 0.94 | S. cerevisiae deletion strains, locus YNL250W, strain rad50, hits give low values 0.917 | S. cerevisiae deletion strains, locus YNL322C, strain KRE1 (second series), hits give low values 1 | S. cerevisiae deletion strains, locus YNL322C, strain KRE1, hits give low values 0.989 | S. cerevisiae deletion strains, locus YNR049C, strain mso1, hits give low values 0.975 | S. cerevisiae deletion strains, locus YOL006C, strain TOP1, hits give low values 0.652 | S. cerevisiae deletion strains, locus YOL012C, strain htz1 0.798 | S. cerevisiae deletion strains, locus YOR001W, strain rrp6, hits give low values 0.934 | S. cerevisiae deletion strains, locus YOR061W, strain CKA2, hits give low values 0.964 | S. cerevisiae deletion strains, locus YOR069W, strain VPS5, hits give low values 0.978 | S. cerevisiae deletion strains, locus YOR070C, strain gyp1, hits give low values 0.955 | S. cerevisiae deletion strains, locus YOR080W, strain dia2, hits give low values 0.993 | S. cerevisiae deletion strains, locus YOR083W, strain WHI5, hits give low values 0.941 | S. cerevisiae deletion strains, locus YOR106W, strain vam3, hits give low values 0.95 | S. cerevisiae deletion strains, locus YOR136W, strain idh2, hits give low values 0.943 | S. cerevisiae deletion strains, locus YOR231W, strain MKK1, hits give low values 0.937 | S. cerevisiae deletion strains, locus YOR265W, strain rbl2, hits give low values 0.967 | S. cerevisiae deletion strains, locus YOR290C, strain snf2, hits give low values 0.926 | S. cerevisiae deletion strains, locus YPL055C, strain LGE1, hits give low values 0.929 | S. cerevisiae deletion strains, locus YPL106C, strain sse1, hits give low values 1.05 | S. cerevisiae deletion strains, locus YPL240C, strain hsp82, hits give low values 0.964 | S. cerevisiae deletion strains, locus YPL241C, strain CIN2, hits give low values 0.977 | S. cerevisiae deletion strains, locus YPL256C, strain CLN2, hits give low values 0.981 | S. cerevisiae deletion strains, locus YPR141C, strain kar3, hits give low values 0.937 | S. cerevisiae deletion strains, locus YPR167C, strain met16, hits give low values 0.945 | S. cerevisiae strains, strain wild type, hits give low values 0.974

Reference: PubChem BioAssay AID1159580 (chemical genetic matrix, 2015)
